Experimental data reported in PubChem BioAssay.
The source made the active and inactive calls.

Legend:
[1] = system: PRMT1 (protein arginine N-methyltransferase 1); assay: PRMT1 binders on small-molecule microarrays, primary screen, biochemical, small-molecule microarray, 635 nm fluorescence (AID 1088); details: small-molecule microarray binding, higher = more signal;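 further: binding of Prmt1 protein to compounds spotted on small-molecule microarray slides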
[2] = yeast growth modulation, basal conditions, primary screen, YJM789 clinical isolate, OD600, 24 h (AID 1089);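 further: growth of clinical yeast isolate S. cerevisiae YJM 789 seeded 1000 cells per well; test concentration not given here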; details: S. cerevisiae YJM789 growth, higher = more signal, called active from +8 up or from −8 down
[3] = fission yeast growth modulation, primary screen, strain 972, OD600, 24 h, no modulator (AID 1090);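 further: basal condition with compound alone and no growth modifier present; test concentration not given here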; details: S. pombe 972 growth, higher = more signal, called active from +8 up or from −8 down
[4] = S. cerevisiae growth modulation with rapamycin, primary screen, strain BY4716, OD600, 96 h (AID 1091); details: higher = more signal, called active from +8 up or from −8 down; further: test concentration not given here
[5] = biological target: Torsin-1A-interacting protein 2 (Homo sapiens) (UniProt Q8NFQ8); assay: LULL1 binders on small-molecule microarray, primary screen, cell lysate, human LULL1 lysate, 635/667 nm fluorescence (AID 1092); details: hLULL1 lysate binding, 635 nm fluorescence, higher = more signal;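 further: probe is lysate of COS7 cells overexpressing human LULL1; score merges per-feature 667 nm fluorescence with signal-to-noise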
Torsin-1A-interacting protein 2 (Homo sapiens), sequence (Q8NFQ8 whole entry, looked up): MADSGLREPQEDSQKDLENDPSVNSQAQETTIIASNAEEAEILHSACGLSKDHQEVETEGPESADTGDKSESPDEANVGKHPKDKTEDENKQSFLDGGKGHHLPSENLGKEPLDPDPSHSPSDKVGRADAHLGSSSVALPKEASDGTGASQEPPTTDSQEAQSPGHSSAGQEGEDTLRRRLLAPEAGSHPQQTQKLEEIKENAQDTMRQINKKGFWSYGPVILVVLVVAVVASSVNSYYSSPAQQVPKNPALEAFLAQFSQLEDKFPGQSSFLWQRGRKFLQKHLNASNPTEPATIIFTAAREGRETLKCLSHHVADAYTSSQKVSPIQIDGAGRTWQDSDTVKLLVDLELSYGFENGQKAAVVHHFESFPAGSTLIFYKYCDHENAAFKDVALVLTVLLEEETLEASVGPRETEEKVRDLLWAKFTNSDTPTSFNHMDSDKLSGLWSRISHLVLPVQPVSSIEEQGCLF

[6] = E. coli growth modulation, two-sided OD650, primary screen, E. coli filamentation project, strain DRC41, 24 h (AID 1093); details: OD650, 24 h, higher = more signal, called active from +8 up or from −8 down;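 further: MC1000 strain lacking acrAB efflux and sulA so SOS filamentation is blocked; test concentration not given here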
[7] = small-molecule microarray binders of probe aLefty2, primary screen, biochemical, biotinylated probe, 635/667 nm fluorescence (AID 1094); details: higher = more signal;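 further: score merges spot fluorescence near 667 nm with spot signal-to-noise ratio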
[8] = system: Noggin (protein binding on small-molecule microarray); assay: Noggin binders on small-molecule microarray, primary screen, biochemical, 635/667 nm fluorescence (AID 1095); details: 635 nm fluorescence, higher = more signal;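 further: score merges 667 nm feature fluorescence with signal to noise over triplicate slides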
[9] = biological target: Neurogenic locus notch homolog protein 3 (Homo sapiens) (UniProt Q9UM47); assay: NOTCH3 binders on small-molecule microarray, primary screen, biochemical, 635/667 nm fluorescence (AID 1096); details: NOTCH3 binding, 635 nm fluorescence, higher = more signal
Neurogenic locus notch homolog protein 3 (Homo sapiens), sequence (Q9UM47 whole entry, looked up): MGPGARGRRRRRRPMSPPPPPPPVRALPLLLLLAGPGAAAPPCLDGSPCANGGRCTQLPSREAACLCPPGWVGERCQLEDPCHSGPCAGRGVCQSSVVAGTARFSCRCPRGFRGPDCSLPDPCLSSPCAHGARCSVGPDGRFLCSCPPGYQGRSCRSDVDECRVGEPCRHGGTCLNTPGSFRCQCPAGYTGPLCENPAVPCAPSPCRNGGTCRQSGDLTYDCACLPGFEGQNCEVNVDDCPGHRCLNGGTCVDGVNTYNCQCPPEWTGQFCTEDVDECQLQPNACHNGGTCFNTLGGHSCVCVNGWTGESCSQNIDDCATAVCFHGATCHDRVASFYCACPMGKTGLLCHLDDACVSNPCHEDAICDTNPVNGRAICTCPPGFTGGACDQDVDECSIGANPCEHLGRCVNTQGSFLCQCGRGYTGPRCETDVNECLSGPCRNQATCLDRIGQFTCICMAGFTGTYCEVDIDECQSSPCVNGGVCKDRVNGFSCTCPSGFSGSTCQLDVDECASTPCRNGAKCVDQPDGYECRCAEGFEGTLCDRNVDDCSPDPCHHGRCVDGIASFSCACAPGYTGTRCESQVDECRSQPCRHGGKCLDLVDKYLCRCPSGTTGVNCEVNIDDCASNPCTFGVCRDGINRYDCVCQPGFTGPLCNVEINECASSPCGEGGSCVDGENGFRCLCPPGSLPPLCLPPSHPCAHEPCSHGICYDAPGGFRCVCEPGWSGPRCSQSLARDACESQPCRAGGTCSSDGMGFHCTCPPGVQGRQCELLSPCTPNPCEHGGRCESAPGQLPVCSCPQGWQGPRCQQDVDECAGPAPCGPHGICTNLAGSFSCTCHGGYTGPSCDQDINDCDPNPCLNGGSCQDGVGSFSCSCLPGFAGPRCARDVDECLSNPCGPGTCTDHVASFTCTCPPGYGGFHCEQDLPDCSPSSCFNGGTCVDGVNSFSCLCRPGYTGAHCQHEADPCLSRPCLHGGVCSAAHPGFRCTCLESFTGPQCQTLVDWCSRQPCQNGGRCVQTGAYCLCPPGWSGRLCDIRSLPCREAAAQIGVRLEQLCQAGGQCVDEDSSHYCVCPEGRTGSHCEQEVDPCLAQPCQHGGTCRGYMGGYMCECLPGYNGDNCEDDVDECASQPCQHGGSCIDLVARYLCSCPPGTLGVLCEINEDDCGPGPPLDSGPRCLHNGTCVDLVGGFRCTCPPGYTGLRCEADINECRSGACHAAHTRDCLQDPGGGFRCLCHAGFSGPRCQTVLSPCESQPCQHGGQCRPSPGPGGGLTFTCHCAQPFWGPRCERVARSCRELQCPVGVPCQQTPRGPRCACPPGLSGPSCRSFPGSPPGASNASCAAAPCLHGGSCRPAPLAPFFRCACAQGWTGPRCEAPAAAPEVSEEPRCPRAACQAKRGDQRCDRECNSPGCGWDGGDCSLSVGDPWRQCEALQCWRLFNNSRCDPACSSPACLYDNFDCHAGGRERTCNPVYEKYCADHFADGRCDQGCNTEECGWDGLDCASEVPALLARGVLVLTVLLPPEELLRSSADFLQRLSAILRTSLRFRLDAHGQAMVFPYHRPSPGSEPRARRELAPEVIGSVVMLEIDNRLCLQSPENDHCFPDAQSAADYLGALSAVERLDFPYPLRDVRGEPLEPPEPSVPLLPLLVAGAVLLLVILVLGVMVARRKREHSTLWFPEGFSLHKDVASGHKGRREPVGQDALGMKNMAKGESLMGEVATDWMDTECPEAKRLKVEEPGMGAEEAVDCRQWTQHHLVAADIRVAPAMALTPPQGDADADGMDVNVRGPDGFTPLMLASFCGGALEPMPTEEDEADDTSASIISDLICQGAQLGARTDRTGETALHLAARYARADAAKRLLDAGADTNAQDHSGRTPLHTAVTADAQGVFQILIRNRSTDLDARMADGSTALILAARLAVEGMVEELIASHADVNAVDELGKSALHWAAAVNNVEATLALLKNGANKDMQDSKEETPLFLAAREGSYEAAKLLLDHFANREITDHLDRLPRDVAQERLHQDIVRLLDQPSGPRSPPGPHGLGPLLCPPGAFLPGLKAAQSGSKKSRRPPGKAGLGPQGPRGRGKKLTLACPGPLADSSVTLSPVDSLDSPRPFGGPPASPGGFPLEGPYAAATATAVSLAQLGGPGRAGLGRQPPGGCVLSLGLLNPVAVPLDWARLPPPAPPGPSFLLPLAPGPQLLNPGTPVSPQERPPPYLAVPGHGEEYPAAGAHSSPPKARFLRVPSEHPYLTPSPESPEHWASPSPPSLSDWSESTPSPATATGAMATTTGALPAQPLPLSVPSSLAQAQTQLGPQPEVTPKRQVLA

[10] = small-molecule microarray binders of probe aEGFR, primary screen, biochemical, biotinylated probe, 635/667 nm fluorescence (AID 1097); details: higher = more signal;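 further: probe is a biotinylated anti-EGFR antibody binding compounds printed on slides; score combines fluorescence near 667 nm and signal to noise of each spot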
[11] = system: Plasmodium falciparum Sir2 (PF13_0152, Sir2A); assay: pfSir2 binders on small-molecule microarrays, primary screen, biochemical, small-molecule microarray, 635 nm fluorescence (AID 1098); details: small-molecule microarray binding, fluorescence 635 nm; higher = more signal;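 further: score merges spot fluorescence intensity with its signal-to-noise ratio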
[12] = small-molecule microarray binders of probe aDKK1, primary screen, biochemical, biotinylated probe, 635/667 nm fluorescence (AID 1099); details: higher = more signal;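 further: score merges 667nm spot fluorescence with signal to noise across triplicate slides; reference of the scale not given here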
[13] = small-molecule microarray binders of probe aCHRDL2, primary screen, biochemical, biotinylated probe, 635/667 nm fluorescence (AID 1100); details: higher = more signal
[14] = splicing luciferase reporter signal modulators, primary screen, spliceosome inhibition project, cell-based, HEK293, splice +/- reporter (AID 1101); details: luminescence, 24 h, higher = more signal, called active from +8 up or from −8 down;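 further: HEK293 cells carrying a splicing-competent luciferase reporter gene; test concentration not given here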
[15] = biological target: Fibroblast growth factor 10 (Homo sapiens) (UniProt O15520); assay: FGF10 binders on small-molecule microarrays, primary screen, biochemical, small-molecule microarray, 635 nm fluorescence (AID 1102); details: FGF10 binding, fluorescence 635 nm, higher = more signal
Fibroblast growth factor 10 (Homo sapiens), sequence (O15520 whole entry, looked up): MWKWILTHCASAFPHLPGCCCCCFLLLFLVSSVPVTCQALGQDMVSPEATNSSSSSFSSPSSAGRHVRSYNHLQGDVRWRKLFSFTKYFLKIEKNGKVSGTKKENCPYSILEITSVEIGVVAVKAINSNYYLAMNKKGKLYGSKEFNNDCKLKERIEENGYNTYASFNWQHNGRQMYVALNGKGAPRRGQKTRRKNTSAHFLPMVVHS

[16] = system: glycogen synthase kinase-3 (GSK3A per assay name; protocol says GSK3B); assay: GSK3 binders on small-molecule microarrays, primary screen, biochemical, small-molecule microarray, 635 nm fluorescence, GSK3A (AID 1103); details: small-molecule microarray binding, fluorescence 635 nm; higher = more signal; further: the record names both GSK3A and GSK3B
[17] = biological target: Epidermal growth factor receptor (Homo sapiens) (UniProt P00533); assay: EGFR binders on small-molecule microarrays, primary screen, biochemical, small-molecule microarray, 635 nm fluorescence (AID 1104); details: EGFR binding, higher = more signal;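 further: score merges 667 nm emission intensity with spot signal to noise over triplicate slides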
Epidermal growth factor receptor (Homo sapiens), sequence (P00533 whole entry, looked up): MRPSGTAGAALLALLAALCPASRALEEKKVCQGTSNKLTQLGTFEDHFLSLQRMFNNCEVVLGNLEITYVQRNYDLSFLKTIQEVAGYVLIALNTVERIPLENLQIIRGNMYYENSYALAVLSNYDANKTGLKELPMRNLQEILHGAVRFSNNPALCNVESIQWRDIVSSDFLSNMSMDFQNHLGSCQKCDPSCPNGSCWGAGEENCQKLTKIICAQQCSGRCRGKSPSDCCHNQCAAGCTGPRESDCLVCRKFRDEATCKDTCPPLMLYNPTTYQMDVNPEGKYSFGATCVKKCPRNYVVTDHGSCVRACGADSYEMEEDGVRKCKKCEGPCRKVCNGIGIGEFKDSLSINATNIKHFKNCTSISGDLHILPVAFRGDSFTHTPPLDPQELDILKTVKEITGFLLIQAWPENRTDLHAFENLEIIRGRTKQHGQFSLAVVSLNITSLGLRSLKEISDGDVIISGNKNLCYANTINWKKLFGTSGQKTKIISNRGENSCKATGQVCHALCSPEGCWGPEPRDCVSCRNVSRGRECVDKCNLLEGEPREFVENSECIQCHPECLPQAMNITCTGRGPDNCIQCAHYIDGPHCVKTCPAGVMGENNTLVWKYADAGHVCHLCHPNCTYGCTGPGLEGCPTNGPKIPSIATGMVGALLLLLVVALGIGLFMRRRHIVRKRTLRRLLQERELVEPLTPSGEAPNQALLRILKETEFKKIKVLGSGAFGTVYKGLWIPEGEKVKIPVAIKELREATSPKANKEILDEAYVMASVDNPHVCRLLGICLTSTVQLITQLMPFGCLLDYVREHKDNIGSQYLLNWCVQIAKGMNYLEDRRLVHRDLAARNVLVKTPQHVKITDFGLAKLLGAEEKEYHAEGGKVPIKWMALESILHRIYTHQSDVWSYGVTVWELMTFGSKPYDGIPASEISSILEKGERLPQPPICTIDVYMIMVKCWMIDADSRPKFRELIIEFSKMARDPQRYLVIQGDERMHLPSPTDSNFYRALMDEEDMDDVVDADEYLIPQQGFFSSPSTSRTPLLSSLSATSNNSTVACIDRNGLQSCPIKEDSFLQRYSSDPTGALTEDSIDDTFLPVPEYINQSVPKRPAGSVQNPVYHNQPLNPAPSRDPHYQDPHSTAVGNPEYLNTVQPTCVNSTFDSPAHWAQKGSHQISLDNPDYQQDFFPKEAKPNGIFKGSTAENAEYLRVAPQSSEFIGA

[18] = biological target: Follistatin-related protein 3 (Homo sapiens) (UniProt O95633); assay: FSTL3 binders on small-molecule microarrays, primary screen, biochemical, small-molecule microarray, 635 nm fluorescence (AID 1105); details: FSTL3 binding, higher = more signal;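 further: score merges emission near 667 nm and signal to noise per printed spot across three slides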
Follistatin-related protein 3 (Homo sapiens), sequence (O95633 whole entry, looked up): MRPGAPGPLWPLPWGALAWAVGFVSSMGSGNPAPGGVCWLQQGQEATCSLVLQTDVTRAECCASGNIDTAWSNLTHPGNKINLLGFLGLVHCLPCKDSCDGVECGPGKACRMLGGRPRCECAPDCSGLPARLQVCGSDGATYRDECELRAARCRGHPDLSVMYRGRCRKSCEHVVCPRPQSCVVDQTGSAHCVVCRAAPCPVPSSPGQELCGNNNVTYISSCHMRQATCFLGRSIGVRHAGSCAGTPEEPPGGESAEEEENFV

[19] = biological target: Dickkopf-related protein 1 (Homo sapiens) (UniProt O94907); assay: DKK1 binders on small-molecule microarrays, primary screen, biochemical, small-molecule microarray, 635 nm fluorescence scan (AID 1106); details: DKK1 binding, higher = more signal;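 further: score merges emission near 667 nm with signal to noise over three replicate slides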
Dickkopf-related protein 1 (Homo sapiens), sequence (O94907 whole entry, looked up): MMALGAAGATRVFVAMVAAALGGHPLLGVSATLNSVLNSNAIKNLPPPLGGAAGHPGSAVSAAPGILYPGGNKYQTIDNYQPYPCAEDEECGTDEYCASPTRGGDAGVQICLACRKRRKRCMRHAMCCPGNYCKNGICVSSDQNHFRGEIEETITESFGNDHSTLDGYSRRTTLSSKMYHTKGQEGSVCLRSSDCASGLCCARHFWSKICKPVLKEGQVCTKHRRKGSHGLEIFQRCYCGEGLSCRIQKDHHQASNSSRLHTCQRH

[20] = system: Inhibin beta A chain (activin A); assay: INHBA (activin A) binders on microarrays, primary screen, biochemical, small-molecule microarray, 635 nm fluorescence scan (AID 1107); details: small-molecule microarray binding, higher = more signal;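 further: mouse activin A protein probed at 4.33 µg/mL on printed slides; score merges bound-protein fluorescence near 667 nm with spot signal-to-noise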

Structure (SMILES)	composite z-score [1]	z-score [2]	z-score [3]	z-score [4]	composite z-score [5]	z-score [6]	composite z-score [7]	composite z-score [8]	composite z-score [9]	composite z-score [10]	composite z-score [11]	composite z-score [12]	composite z-score [13]	z-score [14]	composite z-score [15]	composite z-score [16]	composite z-score [17]	composite z-score [18]	composite z-score [19]	composite z-score [20]
Cc1ccc(S[C@]2(C(=O)O)CC(=O)N(Cc3ccccc3C(F)(F)F)[C@@H]2c2ccc(CO)cc2I)cc1	0.471	-1.73 (inactive)	-2.36 (inactive)	0.695 (inactive)	1.65	-1.11 (inactive)	-0.205	-0.571	-1.02	-0.213	-0.135	-0.537	0.337	-1.15 (inactive)	-0.39	-0.518	-1.11	-1	-1.28	1.16
CO[C@H]1O[C@H](CO)[C@@H](OC(=O)Nc2ccccc2-c2ccccc2)[C@H](OC(=O)Nc2ccccc2-c2ccccc2)[C@@H]1OC(=O)Nc1ccccc1-c1ccccc1	1.54	1.95 (inactive)	0.181 (inactive)	7.28 (inactive)	2.96	1.59 (inactive)	-0.0569	0.761	1.08	-0.0757	1.63	0.408	0.625	0.389 (inactive)	1.43	1.12	-0.168	1.03	0.208	0.0923
O=C1C2C=CC(C(O)COCc3ccccc3)N(Nc3ccc([N+](=O)[O-])cc3)C2C(=O)N1c1ccccc1 (stereo not given)	1.46	-0.464 (inactive)	1.12 (inactive)	2.16 (inactive)	2.83	0.547 (inactive)	0.168	0.661	1.09	-0.0072	1.06	0.735	0.889	-1.44 (inactive)	1.05	1.32	0.42	1.22	0.111	0.976
CCCCC(=C=CC[C@@H](O)c1cccc(OCCO)c1)C[C@@H](O)c1ccccn1	1.55	-0.937 (inactive)	-0.606 (inactive)	-0.725 (inactive)	2.07	0.149 (inactive)	-0.207	1.46	1.01	-0.099	1.6	-0.132	-0.387	-0.123 (inactive)	1.06	0.839	-0.181	1.07	0.168	0.869
COCCOC(=O)N1C(=O)[C@@]2(c3cc(C#CC4(O)CCCCCC4)ccc31)[C@H](C(=O)Nc1nc3ccccc3s1)[C@H]1C(=O)O[C@H](c3ccccc3)[C@H](c3ccccc3)N1[C@@H]2c1ccc(OCCO)cc1	1.55	2.38 (inactive)	1.32 (inactive)	4.01 (inactive)	1.87	0.76 (inactive)	-0.0458	1.45	1.09	0.0064	1.28	0.0895	0.0903	-0.426 (inactive)	1.25	1.3	0.583	1.37	0.84	0.8
